What all share (assay): NCI-60 one-dose screen, 48 h (100 = growth as untreated, 0 = no growth, -100 = all killed)
What all share (settings): 10 µM unless noted

For assay [1], the system named is DU-145 prostate.
For assay [2], the system named is K-562 leukemia.
Assay [3] relates to MALME-3M melanoma.
In assay [4] the test system is MDA-MB-231 breast.
The test system of assay [5] is RXF 393 renal.
In assay [6] the test system is SF-268 CNS.
Assay [7] deals with SF-295 CNS.
Assay [8] concerns SF-539 CNS.
Assay [9] relates to UACC-257 melanoma.
For assay [10], the system named is M14 melanoma.
Assay [11] relates to HCT-15 colon.
For assay [12], the system named is HT29 colon.
In assay [13] the test system is SNB-75 CNS.
Assay [14] deals with SNB-19 CNS.
The test system of assay [15] is U251 CNS.
Assay [16] relates to PC-3 prostate.
For assay [17], the system named is SK-MEL-5 melanoma.
Assay [18] concerns UACC-62 melanoma.
For assay [19], the system named is LOX IMVI melanoma.
For assay [20], the system named is SK-MEL-28 melanoma.

SMILES strings stand for the structures. About 83,000 compounds went through this panel and 20% of them were active in at least one assay; those are over-represented in the sample as a whole.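 Plates (96-well) were seeded with cells, treated with compound at one concentration, and incubated for 48 hours before percent growth was determined.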 A number with no mark means an inactive call. The source made the active and inactive calls. The calls were made as follows: active = growth percent below 10; inactive = the rest.

`COc1cc(/C=C/C(=O)c2ccc(S(=O)(=O)NCCNc3nc(N(C)C)nc(N4CCOCC4)n3)cc2)cc(OC)c1OC`: the growth was 13.8% in assay [1]; -67.8% (active) in assay [2]; 41.2% in assay [3]; -82% (active) in assay [4]; -100% (active) in assay [5]; -3.35% (active) in [6]. For the same compound, the growth was -68.1% (active) in assay [7]; -87.3% (active) in assay [8]; -26.5% (active) in [9]; -54.7% (active) in assay [10]; -100% (active) in assay [11]; -100% (active) in [12]. The growth in assay [13] was 20%; in [14], 29.1%; in [15] it was -100% (active); in assay [16], -76.5% (active); in [17] it was 18.8%; in assay [18], -21.7% (active). Also, the growth in assay [19] and in [20] was -100% (active) throughout.
In the case of `ClC(Cn1ncc2c(Nc3cccc(Br)c3)nc(SCCN3CCOCC3)nc21)c1ccc(Br)cc1` (stereo not given), the growth in [1] was 28.6%; in assay [2], -37.7% (active); in assay [3] it was -38% (active); in assay [4] it was -51.8% (active); in assay [5] it was -62.2% (active); in [6], 44.7%. The growth was -71.3% (active) in assay [7]; -79.1% (active) in assay [8]; -42.8% (active) in [9]; -19.5% (active) in assay [10]; -76.9% (active) in assay [11]; -43% (active) in [12]. Moreover, the growth in [13] was 59.8%; in assay [14], 22.5%; in assay [15] it was -4.38% (active); in [16], 21.3%; in [17], -89.9% (active); in assay [18], -44.3% (active). Moreover, the growth in assay [19] was -89.4% (active); in assay [20], -46.4% (active).
`Cc1ccc(C(=O)Nc2cccc(C(=O)NC(=S)Nc3ccc(S(N)(=O)=O)cc3)c2)cc1`: the growth is 77.3% in [1]; 71.2% in [2]; 59.8% in [3]; 81.3% in assay [4]; 46.4% in assay [5]; 61.4% in [6]. Also, the growth in assay [7] is 60.3%; in assay [8], 76.4%; in assay [9], 79.1%; in assay [10], 83.7%; in [11], 80.5%; in [12], 85.1%. Moreover, the growth in assay [13] was 50.5%; in assay [14], 83.1%; in assay [15], 84.4%; in [16], 78.9%; in [17] it was 49.8%; in assay [18] it was 69.4%. Moreover, the growth was 78.8% in assay [19] and 79.8% in assay [20].
Consider `C=CCSc1nnc(-c2ccc(-c3nc4ccc(Cl)cc4[nH]3)cc2)o1`, for which the growth in assay [1] is 85%; in assay [2] it was 19.5%; in [3], 39.3%; in assay [4], 41.2%; in assay [5] it was 53.1%; in [6], 75.7%. Also, the growth in assay [7] was 58.2%; in assay [8], 56.3%; in assay [9], 68.2%; in [10] it was 28.7%; in [11], 28%; in assay [12], 32.1%. Besides, the growth in [13] is 45.9%; in assay [14], 76.1%; in [15], 47.3%; in assay [16], 63.2%; in assay [17] it was 35.9%; in assay [18] it was 39.4%. Further, the growth in assay [19] is 39.4%; in assay [20], 60%.
Turning to `N#C/C(=C1/C(=O)Nc2ccccc21)c1nnc(NC(=O)c2ccc(-n3c(=O)[nH]c4ccccc4c3=O)cc2)s1`, the growth in assay [1] is 37.4%; in assay [2] it was 15.9%; in assay [3] it was 26.9%; in [4], 4.04% (active); in [5], 53.4%; in assay [6], 65.4%. In addition, the growth in [7] was 74.5%; in assay [8], 36.4%; in assay [9] it was 47.9%; in assay [10] it was 58.2%; in assay [11], 14.8%; in assay [12], 26.9%. Besides, the growth is 79.5% in assay [13]; 51.1% in assay [14]; 37.5% in assay [15]; 31.8% in assay [16]; 10.3% in assay [17]; 42% in [18]. For the same compound, the results for the growth in [19] and in assay [20] were 0.591% (active) and 34.4%, respectively.
For the compound `Cc1ccc(C(C(=O)NC2CCCCC2)N(Cc2ccccc2Cl)C(=O)c2ccc(CN3CCOCC3)o2)o1` (stereo not given), the growth is 101% in assay [1]; 81.6% in assay [2]; 109% in assay [3]; 85.5% in [4]; 93.4% in assay [5]; 83.5% in assay [6]. The growth was 91.8% in assay [7]; 99.4% in [8]; 103% in assay [9]; 98.6% in assay [10]; 98.3% in assay [11]; 95.4% in assay [12]. Besides, the growth in assay [13] is 80.2%; in assay [14], 85.6%; in assay [15], 103%; in assay [16], 78.5%; in assay [17] it was 83.4%; in [18], 66.2%. The growth in assay [19] is 87%; in assay [20] it was 114%.
`COc1c(B(O)O)cc(F)cc1-c1nc2ccc3[nH]ncc3c2c2c1COCC2`: the growth is 73.5% in [1]; 63.7% in assay [2]; 126% in assay [3]; 33.4% in assay [4]; -5.84% (active) in assay [5]; 44.9% in assay [6]. Also, the growth in [7] was 77.2%; in [8], 21.7%; in assay [9], 97.5%; in assay [10], 114%; in assay [11], 99.4%; in [12], 74.2%. The growth in assay [13] is 0.778% (active); in [14] it was 32.7%; in assay [15], 45.4%; in [16], 83.1%; in assay [17] it was 64.6%; in [18] it was 68.2%. In addition, the growth is 24.2% in assay [19] and 61.9% in [20].
For the compound `COc1ccc(C2=NN(C(=O)[C@H]3[C@@H](c4ccco4)c4sc(=O)[nH]c4S[C@@H]3C)C(c3ccc4ccccc4c3)C2)cc1` (stereo not given in full), the growth in [1] is 62.7%; in [2], 16%; in [3], 50.6%; in assay [4] it was 47.5%; in assay [5], 11.2%; in [6], 45.3%. Also, the growth in assay [7] is 38.6%; in assay [8], 28.6%; in assay [9], 43.2%; in assay [10], 24.1%; in assay [11], 12%; in [12], 15.3%. The growth is 50.8% in assay [13]; 39.8% in assay [14]; 19.5% in assay [15]; 28.6% in assay [16]; 36.5% in [17]; 29% in assay [18]. In addition, the figures for the growth in assay [19] and in assay [20] were 31.3% and 32%, respectively.

Values taken from PubChem BioAssay (NCI).
